This is an account of results in PubChem BioAssay (NCATS).

The target of assay [1] is Glutathione peroxidase 1 (Homo sapiens) (UniProt P07203). As to the kind of experiment: Primary qHTS Assay for Inhibitors of Recombinant Selenoprotein Glutathione Peroxidase 1 (GPX1) (AID 1845191). Further: nearly all actives have a fitted effect of over 65% in size. Further: potency means the concentration at half of the fitted maximal effect. On activity, negative = inhibition: on the % scale 0 is the no-effect control and ±100 the full control effect. Summed up:
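10 nM GPX1 + cpd, 30 min RT; start w/ 1 mM GSH, 0.5 mM cumene hydroperoxide, 0.5 mM NADPH, 100 nM GR, 0.01% BSA; buffer 50 mM Tris-HCl pH 7.5, 2 mM EDTA, 150 mM NaCl; Fl 340/450, 0 & 15 min.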
(In general: Quantitative high-throughput screening tests each substance at several concentrations.)

The target in assay [2] is Phospholipid hydroperoxide glutathione peroxidase GPX4 (Homo sapiens) (UniProt P36969). As to the kind of experiment: Primary qHTS Assay for Inhibitors of Recombinant Selenoprotein Glutathione Peroxidase 4 (GPX4) (AID 1845192). Further: nearly all actives have a fitted effect of over 65% in size. Further: potency means the concentration at half of the fitted maximal effect. On activity change, negative = inhibition: series mostly up to about 50 µM; on the % scale 0 is the no-effect control and ±100 the full control effect. Summed up:
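NADPH consumption, followed by fluorescence at 340/450 nm between 0 and 15 min, reports GPX4 activity via coupled glutathione reductase (100 nM). Enzyme 200 nM was pre-exposed to compound 30 min; 0.5 mM cumene hydroperoxide and 1 mM GSH served as substrates.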

For assay [3], the target named is Luciferin 4-monooxygenase (Photinus pyralis) (UniProt P08659). As to the kind of experiment: Primary firefly luciferase (FLuc) qHTS assay for identification of artifact compounds. (AID 1845220). Further: nearly all actives have a fitted effect of over 60% in size.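 On activity change, negative = inhibition: series mostly up to about 54 µM; plate controls were DMSO vehicle for no effect and no enzyme for full effect.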 The following applies: outcome: dose series up to 54.1 µM unless noted. Summed up: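 FLuc 10 nM; luciferin 10 uM; ATP 10 uM; Tris-acetate pH 7.6, Mg-acetate 10 mM; 15 min RT preincubation; 5 min reaction; luminescence.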

In assay [4] the test system is Nanoluciferase (engineered Oplophorus gracilirostris luciferase). As to the kind of experiment: Primary Nanoluciferase (NLuc) qHTS assay for identification of artifact compounds. (AID 1845222).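 Further: NLuc secreted into diluted conditioned medium of S16 cells; series mostly up to about 54 µM; 0% = DMSO and -100% = no enzyme.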 Summed up: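 NLuc from S16 cell medium (1:55) plus test compounds, 15 min, room temperature. Luminescence after Nano-Glo (1:100) addition, 5 min.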
Assay [5] is described as follows: Primary fluorescence-based thiol-reactive (MSTI) qHTS assay for identification of artifact compounds. (AID 1845221). Further: nearly all actives have a fitted effect of over 65% in size. Further: potency means the concentration at half of the fitted maximal effect. On activity change, negative = thiol reactive: series mostly up to about 54 µM. Summed up: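 Compounds were incubated 1 h at room temperature in the dark with the MSTI probe (4 uM) in PBS pH 7.4, 2% DMSO. Signals were normalized between Acetyl-MSTI and MSTI.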
Assay [6] in a line: Primary redox qHTS assay for identification of artifact compounds. (AID 1845223).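 Further: 0% = DMSO and 100% = reference compound.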 Summed up:
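Amplex Red (25 uM) and HRP (250 mU/mL) in HBSS, with compounds for 15 min, then 250 uM DTT for 30 min, room temperature, dark. Fluorescence 525/598 nm read; normalized to DMSO and 10 uM DA3003; Hill fit.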

Results filed as inconclusive are left out. A structure can be active in one record and inactive in another. Active and inactive are the calls of the source. The call rests on the fitted dose curve; in most records, active means well fitted curve in the direction sought with a large enough effect; inconclusive means small, poorly fitted or top-dose-only effect, or another doubt; inactive means no such curve, though single readings can be large; an effect the other way counts as inactive or inconclusive.

Sequence of Phospholipid hydroperoxide glutathione peroxidase GPX4 (Homo sapiens) (P36969 whole entry, looked up): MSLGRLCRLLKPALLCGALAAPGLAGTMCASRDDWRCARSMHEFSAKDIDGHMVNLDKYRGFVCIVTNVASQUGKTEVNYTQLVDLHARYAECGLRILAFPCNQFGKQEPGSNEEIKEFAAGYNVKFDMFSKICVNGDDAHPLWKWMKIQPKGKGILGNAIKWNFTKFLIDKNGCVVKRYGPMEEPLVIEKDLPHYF
Sequence of Glutathione peroxidase 1 (Homo sapiens) (P07203 whole entry, looked up): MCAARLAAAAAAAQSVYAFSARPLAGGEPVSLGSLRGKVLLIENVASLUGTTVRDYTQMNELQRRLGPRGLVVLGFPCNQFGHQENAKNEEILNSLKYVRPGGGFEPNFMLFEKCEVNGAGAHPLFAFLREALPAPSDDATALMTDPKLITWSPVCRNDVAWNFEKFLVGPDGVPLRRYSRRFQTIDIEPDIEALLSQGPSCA

Take `CC(=O)Oc1c(C)c(C)c2c(c1C)CC[C@@](C)(CCC[C@H](C)CCC[C@H](C)CCCC(C)C)O2`: the Potency entry in assay [1] and in assay [2] was “inactive” in each case.

As to `C/C(=C(\CCOP(=O)(O)O)SC(=O)c1ccccc1)N(C=O)Cc1cnc(C)nc1N`, the results for the outcome in assay [1] and in assay [2] were “inactive [at 4.49 µM]” and “inactive [at 4.52 µM]”, respectively.

As for `COc1ccccc1O`, the Potency result in assay [1] and in assay [2] was “inactive” each time.

In the case of `Oc1cccc(O)c1`, the Potency entry in assay [1] and in assay [2] was “inactive” throughout.

Take `O=C(O)[C@H](O)c1ccccc1`: the Potency result in assay [1] and in assay [2] was “inactive” in each case.

Turning to `O=c1cc[nH]c(=O)[nH]1`, the Potency entry in assay [1] and in assay [2] was “inactive” each time.

Take `O=C(O)COc1nn(Cc2ccccc2)c2ccccc12`: the Potency result in assay [1] and in assay [2] was “inactive” in each case.

On to `O=C(Oc1ccccc1C(=O)O)c1ccccc1O`, for which the Potency result in assay [1] and in assay [2] was “inactive” in each case.

With `CCOC(CN1CCN(CC(C)C(=O)c2ccccc2)CC1)c1ccccc1` (stereo unspecified), the Potency result in assay [1] and in assay [2] was “inactive” each time. The result in assay [3] and in assay [4] was inactive.

With `CCOc1ccc2ccccc2c1C(=O)N[C@@H]1C(=O)N2[C@@H]1SC(C)(C)[C@@H]2C(=O)O`, the Potency entry in assay [1], in assay [2] and in assay [5] was “inactive” throughout. In addition, the compound was classed as inactive in assay [3] and in assay [4].

In the case of `Cc1cc(C(C#N)c2ccc(Cl)cc2)c(Cl)cc1NC(=O)c1cc(I)cc(I)c1O` (stereo unspecified), the Potency result in assay [1], in assay [2] and in assay [5] was “inactive” each time. Besides, the call in assay [4] and in assay [6] was inactive.

As for `CC/C=C(\C(=O)N[C@@H]1C(=O)N2C(C(=O)OCOC(=O)C(C)(C)C)=C(COC(N)=O)CS[C@H]12)c1csc(N)n1`, the Potency in assay [1] is 9.04 µM (active); in assay [2], 11.2 µM (active) and inactive. Further, the result in assay [3], in assay [4] and in assay [6] was inactive. Further, the Potency result in assay [5] was “inactive”.

With `Cn1c(=O)c2c(ncn2CC2OCCO2)n(C)c1=O`, the Potency entry in assay [1], in assay [2] and in assay [5] was “inactive” throughout. In addition, the compound was classed as inactive in assay [3], in assay [4] and in assay [6].

On to `C[C@]12CC[C@@H]3c4ccc(O)cc4CC[C@H]3[C@@H]1CC[C@@H]2OC(=O)CCC1CCCC1`, for which the Potency entry in assay [1], in assay [2] and in assay [5] was “inactive” throughout. For the same compound, the compound was called inactive in assay [3], in assay [4] and in assay [6].

With `CC(C)(C)C(=O)C(Oc1ccc(Cl)cc1)n1ccnc1` (stereo unspecified), the Potency entry in assay [1], in assay [2] and in assay [5] was “inactive” in each case. Besides, the outcome in assay [3], in assay [4] and in assay [6] was inactive.

As for `CCOC(=O)[C@H](CCc1ccccc1)N[C@@H](C)C(=O)N1C(=O)N(C)C[C@H]1C(=O)O`, the Potency entry in assay [1], in assay [2] and in assay [5] was “inactive” each time. In addition, the compound was called inactive in assay [3], in assay [4] and in assay [6].

With `c1ccc(CN(CC2=NCCN2)c2ccccc2)cc1`, the Potency entry in assay [1], in assay [2] and in assay [5] was “inactive” in each case. Besides, the compound was classed as inactive in assay [3], in assay [4] and in assay [6].

On to `Cc1ccc(C(C)C)cc2c(C)ccc1-2`, for which, in assay [2], the Potency result is “inactive”.

With `C[C@@H]1CN(c2c(F)c(F)c3c(=O)c(C(=O)O)cn(C4CC4)c3c2F)C[C@H](C)N1`, the Potency result in assay [1] and in assay [2] was “inactive” throughout. For the same compound, in assay [3], the activity change, negative = inhibition was 2.25% [at 11.6 µM] (inactive). In addition, in assay [5], the activity change, negative = thiol reactive was -0.316% [at 11.5 µM] (inactive). Moreover, the activity, negative = inhibition in assay [4] is 4.03% [at 11.6 µM] (inactive). Moreover, in assay [6], the redox activity (% of DA3003) is -2.75% [at 11.5 µM] (inactive).

In the case of `Cc1cccc(Nc2cc(Cl)nc(SCC(=O)O)n2)c1C`, the Potency entry in assay [1], in assay [2] and in assay [5] was “inactive” in each case. Moreover, the compound was called inactive in assay [3] and in assay [6].

As for `Cc1ccc2nc(N)[nH]c(=O)c2c1Sc1ccncc1`, the Potency result in assay [1] and in assay [2] was “inactive” each time. In addition, the call in assay [3], in assay [4] and in assay [6] was inactive.

For the compound `CC(=O)NC(Cc1ccccc1)C(=O)O` (stereo unspecified), the Potency entry in assay [1] and in assay [2] was “inactive” in each case. The outcome in assay [3] was “inactive [at 86.2 µM]”. Moreover, the Potency in assay [5] was 11.2 µM (active). The result in assay [4] and in assay [6] was inactive.

For `CS(=O)(=O)c1ccc([C@@H](O)[C@@H](CF)NC(=O)C(Cl)Cl)cc1`, the Potency result in assay [1], in assay [2] and in assay [5] was “inactive” in each case. Further, the compound was classed as inactive in assay [3], in assay [4] and in assay [6].

As for `CCN(CC)C(=O)Nc1ccc(OCC(O)CNC(C)(C)C)c(C(C)=O)c1` (stereo unspecified), the Potency entry in assay [1], in assay [2] and in assay [5] was “inactive” throughout. Besides, the result in assay [3], in assay [4] and in assay [6] was inactive.

Take `CCCCOc1cc(C(=O)OCCN(CC)CC)ccc1N`: the Potency result in assay [1], in assay [2] and in assay [5] was “inactive” each time. Further, the result in assay [3], in assay [4] and in assay [6] was inactive.

In the case of `CCOc1nc2cccc(C(=O)O)c2n1Cc1ccc(-c2ccccc2-c2nn[nH]n2)cc1`, the Potency result in assay [1], in assay [2] and in assay [5] was “inactive” throughout. Moreover, the outcome in assay [3] and in assay [6] was inactive.

Consider `CC(C)(O)c1ccccc1CC[C@@H](SCC1(CC(=O)O)CC1)c1cccc(/C=C/c2ccc3ccc(Cl)cc3n2)c1`, for which the Potency entry in assay [1], in assay [2] and in assay [5] was “inactive” each time. Also, the compound was called inactive in assay [3], in assay [4] and in assay [6].

Consider `CCCCN1CCCC[C@H]1C(=O)Nc1c(C)cccc1C`, for which the Potency entry in assay [1], in assay [2] and in assay [5] was “inactive” in each case. Also, the call in assay [3], in assay [4] and in assay [6] was inactive.

For the compound `CN1CCOC(c2ccccc2)c2ccccc2C1` (stereo unspecified), the Potency entry in assay [1], in assay [2] and in assay [5] was “inactive” each time. Besides, the compound was called inactive in assay [3], in assay [4] and in assay [6].

Consider `COc1ccc2c(c1)C(=O)N(CCc1ccc(S(=O)(=O)NC(=O)NC3CCCCC3)cc1)C(=O)C2(C)C`, for which the Potency entry in assay [1], in assay [2] and in assay [5] was “inactive” in each case. Besides, the compound was called inactive in assay [3], in assay [4] and in assay [6].
